Assay results: PubChem BioAssay (NCI)
The panel holds about 83,000 compounds, 20% with a hit somewhere; the sample as a whole holds those more often.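 Values shown are percent growth following 48 h exposure of cells in 96-well plates to a single concentration of compound; below 10 was considered active.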 Calls of active or inactive are those of the source.

Experiments:
Experiment in all cases: NCI-60 one-dose screen, 48 h (100 = growth as untreated, 0 = no growth, -100 = all killed)
Conditions in all cases: 10 µM unless noted
T-47D breast = test system: T-47D breast
BT-549 breast = test system: BT-549 breast
MDA-MB-435 melanoma = test system: MDA-MB-435 melanoma
SW-620 colon = test system: SW-620 colon
MCF7 breast = test system: MCF7 breast
HCT-116 colon = test system: HCT-116 colon
HCC-2998 colon = test system: HCC-2998 colon
KM12 colon = test system: KM12 colon

Measured: growth

O=S(=O)(Nc1ccc(NS(=O)(=O)c2ccccc2)c(Cl)c1)c1ccccc1
inactive: T-47D breast 106% | BT-549 breast 105% | MDA-MB-435 melanoma 107% | SW-620 colon 99.1% | MCF7 breast 91.6% | HCT-116 colon 97.6% | HCC-2998 colon 104% | KM12 colon 104%

O=c1nc2oc3ccc4ccccc4c3cc-2s1
inactive: T-47D breast 12.6% | BT-549 breast 49% | SW-620 colon 20.8% | MCF7 breast 19.3% | HCT-116 colon 21.1% | HCC-2998 colon 51.4% | KM12 colon 19.5%
active: MDA-MB-435 melanoma -58.5%

Clc1ccc2c(NCCCNc3nc(-n4ccnc4)nc4ccccc34)ccnc2c1
inactive: T-47D breast 70.3% | BT-549 breast 82.8% | MDA-MB-435 melanoma 92.6% | SW-620 colon 89.8% | MCF7 breast 76.5% | HCT-116 colon 88.3% | HCC-2998 colon 106% | KM12 colon 88.5%

O=CNc1ccc2c(c1)Cc1cccc(NC=O)c1-2
inactive: T-47D breast 96.8% | BT-549 breast 94.1% | MDA-MB-435 melanoma 100% | SW-620 colon 98.2% | MCF7 breast 86.1% | HCT-116 colon 95.2% | HCC-2998 colon 97.4% | KM12 colon 67.8%

COc1cc2nc(N3CCCC3)nc(NCCc3ccccc3)c2cc1OC
inactive: T-47D breast 80.8% | BT-549 breast 82.6% | MDA-MB-435 melanoma 91.5% | MCF7 breast 35.4% | HCC-2998 colon 70.6% | KM12 colon 96.3%
active: SW-620 colon 0.907% | HCT-116 colon 2.87%

COC(=O)c1cccc(NC(=O)c2ccc(-c3cccc(N)c3)o2)c1
inactive: T-47D breast 88.1% | BT-549 breast 93.5% | MDA-MB-435 melanoma 98.8% | SW-620 colon 104% | MCF7 breast 92.4% | HCT-116 colon 108% | HCC-2998 colon 101% | KM12 colon 98%

C=C1c2nc3ccccc3n2C=C(c2cccc(Cl)c2)N1Cc1ccc(OC)cc1
inactive: SW-620 colon 20.6% | HCT-116 colon 12.8% | HCC-2998 colon 25.7% | KM12 colon 13%
active: T-47D breast -22.5% | BT-549 breast -1.26% | MDA-MB-435 melanoma -32.3% | MCF7 breast 4.64%

COc1cc(-c2nc3ccccc3[nH]2)ccc1OCc1nnc(-c2ccc(CC(C)C)cc2)o1
inactive: T-47D breast 57.2% | BT-549 breast 88.5% | MDA-MB-435 melanoma 98% | SW-620 colon 103% | MCF7 breast 79.6% | HCT-116 colon 82% | HCC-2998 colon 119% | KM12 colon 102%

Nc1n[nH]c2ccc([C@@H]3Nc4cc5c(cc4[C@H]4C6CCC(C6)[C@@H]34)C(=O)NC5)cc12 (some centres not stated)
active: BT-549 breast -0.949% | MDA-MB-435 melanoma -21.5% | HCT-116 colon 6.53% | KM12 colon 8.14%
inactive: T-47D breast 76.9% | SW-620 colon 18.5% | MCF7 breast 17.2% | HCC-2998 colon 17.1%

COc1ccc(-c2cc(NC(=O)Nc3ccc4ncsc4c3)no2)cc1
inactive: T-47D breast 86.6% | BT-549 breast 106% | MDA-MB-435 melanoma 105% | SW-620 colon 105% | MCF7 breast 84.6% | HCT-116 colon 102% | HCC-2998 colon 103% | KM12 colon 100%

COc1ccc(-c2n[nH]nc2-c2csc3ccccc23)cc1OC
inactive: T-47D breast 28.5% | BT-549 breast 16.9% | SW-620 colon 21.3% | MCF7 breast 17.1% | HCT-116 colon 22.4% | HCC-2998 colon 72.1% | KM12 colon 27.6%
active: MDA-MB-435 melanoma -31.8%

Cc1nc(/N=C(\N)NC(=O)Nc2cccc([N+](=O)[O-])c2)sc1C
inactive: T-47D breast 80.8% | BT-549 breast 65.8% | SW-620 colon 40.1% | MCF7 breast 31.1% | HCT-116 colon 71.1% | HCC-2998 colon 84.1% | KM12 colon 72.1%
active: MDA-MB-435 melanoma 8.17%

COc1ccc(/C=C(\C#N)C(=O)Nc2cccc(Nc3nc(SC)nc(-c4cccc([N+](=O)[O-])c4)c3C#N)c2)cc1OC
inactive: T-47D breast 87% | BT-549 breast 95.9% | MDA-MB-435 melanoma 103% | SW-620 colon 102% | MCF7 breast 70.8% | HCT-116 colon 92.6% | HCC-2998 colon 114% | KM12 colon 99.1%

O=C(COc1ccc(-c2nc3cc(Cl)c(Cl)cc3[nH]2)cc1)N=Nc1c(O)[nH]c2ccccc12
inactive: BT-549 breast 64.7% | MDA-MB-435 melanoma 25.6% | HCT-116 colon 16.2%
active: T-47D breast -37.9% | SW-620 colon -32.3% | MCF7 breast -49.7% | HCC-2998 colon -3.87% | KM12 colon -38.8%

COc1cc(C=Nc2oc(-c3ccccc3)c(-c3ccccc3)c2C#N)cc(CN2CCCCC2)c1O
inactive: T-47D breast 86.8% | BT-549 breast 111% | MDA-MB-435 melanoma 103% | SW-620 colon 104% | MCF7 breast 94% | HCT-116 colon 95% | HCC-2998 colon 102% | KM12 colon 100%

CCOC(=O)c1csc(NC(=O)COc2cccc(/C=C3\CSc4ccccc4C3=O)c2)n1
inactive: T-47D breast 73.8% | MDA-MB-435 melanoma 17.9%
active: BT-549 breast -88% | SW-620 colon -65.5% | MCF7 breast 2.02% | HCT-116 colon 4.95% | HCC-2998 colon -31.8% | KM12 colon -64.4%

O=C1Nc2ccc(Br)cc2C12Oc1ccccc1C1CC(c3ccc(F)cc3)=NN12 (configuration not stated)
inactive: T-47D breast 85.9% | BT-549 breast 91.8% | MDA-MB-435 melanoma 99.8% | SW-620 colon 99% | MCF7 breast 83.5% | HCT-116 colon 92.3% | HCC-2998 colon 97.8% | KM12 colon 86.3%

CC1CCNC(C)C1 (configuration not stated)
inactive: T-47D breast 104% | BT-549 breast 105% | MDA-MB-435 melanoma 107% | SW-620 colon 100% | MCF7 breast 96.8% | HCT-116 colon 108% | HCC-2998 colon 103% | KM12 colon 106%

Cc1cc(N2CCCCCC2)nc(NC2CCCC(Nc3ccnc4cc(Cl)ccc34)C2)n1 (configuration not stated)
active: T-47D breast -50.3% | BT-549 breast -85.1% | MDA-MB-435 melanoma -87.7% | SW-620 colon -76.9% | MCF7 breast -56.8% | HCT-116 colon -95.9% | HCC-2998 colon -80.3% | KM12 colon -75.5%

CCN=C1C=CC(=C(c2ccc(N)cc2)c2ccc(N(CC)CC)c(C)c2)C=C1
active: T-47D breast 1.14% | BT-549 breast -31.8% | MDA-MB-435 melanoma -41.2% | SW-620 colon 4.24% | MCF7 breast -11.5% | HCT-116 colon -17.5% | HCC-2998 colon -4.16% | KM12 colon -88.4%

NC(CSC(c1ccccc1)(c1ccccc1)c1ccc(Cl)cc1)C(=O)O (configuration not stated)
active: MDA-MB-435 melanoma -40.2% | MCF7 breast 8.48% | HCT-116 colon 4.19% | HCC-2998 colon -36.3% | KM12 colon 1.65%
inactive: T-47D breast 23.7% | BT-549 breast 27.1% | SW-620 colon 19.2%

Cn1c(O)c(N=NC(=O)c2cc(-c3ccccc3)on2)c2ccccc21
inactive: T-47D breast 101% | BT-549 breast 103% | MDA-MB-435 melanoma 95.3% | SW-620 colon 105% | MCF7 breast 77.5% | HCT-116 colon 98.9% | HCC-2998 colon 102% | KM12 colon 101%

COc1ccc(Nc2c3c4c(cccc4[nH]c2=O)C(=O)c2ccccc2-3)cc1
inactive: T-47D breast 75.6% | SW-620 colon 19%
active: BT-549 breast 6.53% | MDA-MB-435 melanoma -52.4% | MCF7 breast 0.568% | HCT-116 colon 4.08% | HCC-2998 colon -5.28% | KM12 colon -36.2%

CC(=O)Nc1ccc(-n2c(O)c(/C=N/NC(=O)Cc3ccccc3Nc3c(Cl)cccc3Cl)sc2=S)cc1
inactive: T-47D breast 80.6% | BT-549 breast 104% | MDA-MB-435 melanoma 109% | SW-620 colon 96.5% | MCF7 breast 92.3% | HCT-116 colon 95.3% | HCC-2998 colon 106% | KM12 colon 105%

COc1ccc(-n2nc(C)c3c(Nc4ccc(NC(=O)Nc5cccc(C(F)(F)F)c5)cc4)ncnc32)cc1
active: T-47D breast -13.9% | MDA-MB-435 melanoma 6.96% | MCF7 breast 2.15% | HCT-116 colon 1.52% | KM12 colon 2.78%
inactive: BT-549 breast 25.2% | SW-620 colon 12.4% | HCC-2998 colon 14.1%

CCC(=O)c1ccc(Cl)s1
inactive: T-47D breast 105% | BT-549 breast 90.5% | MDA-MB-435 melanoma 114% | SW-620 colon 104% | MCF7 breast 97.8% | HCT-116 colon 101% | HCC-2998 colon 102% | KM12 colon 107%

COc1ccc(Nc2nc(SC)nc(-c3cccc([N+](=O)[O-])c3)c2C#N)cc1
inactive: T-47D breast 70.1% | BT-549 breast 86.9% | MDA-MB-435 melanoma 66.5% | SW-620 colon 57.9% | MCF7 breast 66.7% | HCT-116 colon 15.8% | HCC-2998 colon 94.3% | KM12 colon 97.7%

CON1C(=O)CC[C@]2(C)[C@H]3CC[C@@H]4C([C@@]5(C)CCC(=O)O5)CC[C@@]4(C)[C@]3(C)CC[C@H]2C1(C)C (some centres not stated)
inactive: T-47D breast 90.7% | BT-549 breast 103% | MDA-MB-435 melanoma 101% | SW-620 colon 103% | MCF7 breast 94.8% | HCT-116 colon 91.4% | HCC-2998 colon 108% | KM12 colon 101%

O=C1/C(=C/C(Cl)=C/c2ccccc2)SC(=S)N1CCc1ccc(O)cc1
inactive: BT-549 breast 11.6% | MCF7 breast 26.4%
active: T-47D breast -34.4% | MDA-MB-435 melanoma -30.7% | SW-620 colon 4.79% | HCT-116 colon -62.3% | HCC-2998 colon -68.1% | KM12 colon -31.6%
